The panel holds about 83,000 compounds, 20% with a hit somewhere; the sample as a whole holds those more often.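 Negative percent growth values reflect cell death: -40 means 40% of the cells present at the start died, and -100 means all died.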 Unmarked numbers belong to inactive results. Activity calls are given as the source filed them. Rule for the calls: active = growth percent below 10; inactive = the rest.

The source of these data is PubChem BioAssay (NCI).

Among the test systems are T-47D breast; BT-549 breast; MDA-MB-435 melanoma; SW-620 colon; MCF7 breast; HCT-116 colon; HCC-2998 colon; KM12 colon.
What all share (assay): NCI-60 one-dose screen, 48 h (100 = growth as untreated, 0 = no growth, -100 = all killed)
Holding throughout (settings): 10 µM unless noted

With `Cc1cccc(CNc2c3ccccc3nc3ccccc23)c1`, the growth with T-47D breast was 25.3%; in the assay on BT-549 breast, 67.3%; in the assay on MDA-MB-435 melanoma it was 29.1%; in the assay with SW-620 colon, 17.2%; in the assay with MCF7 breast, 6.23% (active); in the assay with HCT-116 colon it was 9.81% (active). Also, the values for the growth in the assay on HCC-2998 colon and with KM12 colon were 3.58% (active) and 25.6%, respectively.

As for `O=c1[nH]c(Cc2nc3ccccc3s2)nc2cc(Br)ccc12`, the growth in the assay with T-47D breast is 54.2%; with BT-549 breast, 70.2%; in the assay on MDA-MB-435 melanoma, 45.6%; with SW-620 colon, 61.3%; in the assay with MCF7 breast it was 78.5%; with HCT-116 colon it was 50.6%. Moreover, the growth in the assay with HCC-2998 colon was 84.1%; in the assay on KM12 colon, 41.4%.

In the case of `COc1cc2nc3cc([N+](=O)[O-])ccc3c(NCCNCC(C)O)c2cc1OC` (stereo unspecified), the growth in the assay on T-47D breast is -7.36% (active); in the assay on BT-549 breast, -40.5% (active); with MDA-MB-435 melanoma it was -87.6% (active); in the assay on SW-620 colon, -4.13% (active); in the assay with MCF7 breast it was -13.3% (active); in the assay with HCT-116 colon, -18.8% (active). Also, the growth was -47.8% (active) in the assay on HCC-2998 colon and -11.9% (active) in the assay on KM12 colon.

As to `O=S(=O)(NCCNc1nccc(-c2c(-c3ccc(F)c(O)c3)nc3sccn23)n1)c1ccc(O)cc1`, the growth with T-47D breast was 6.97% (active); in the assay on BT-549 breast, 55.1%; with MDA-MB-435 melanoma, 9.31% (active); in the assay on SW-620 colon it was 67.1%; in the assay on MCF7 breast it was 27.6%; in the assay on HCT-116 colon, 30.4%. Further, the growth with HCC-2998 colon is 76.5%; in the assay with KM12 colon, 13.9%.

Take `Cc1ccc(C(=O)c2ccc(CC(=O)N/N=C/c3ccccc3O)n2C)cc1`: the growth is 75.6% in the assay on T-47D breast; 85.1% in the assay with BT-549 breast; 83.2% in the assay on MDA-MB-435 melanoma; 89.6% with SW-620 colon; 81.5% in the assay on MCF7 breast; 92.1% in the assay on HCT-116 colon. Moreover, the growth in the assay on KM12 colon was 80.4%.

Regarding `C#CCNC(=O)[C@H](CC)[C@H]1CC[C@H](C)[C@H]([C@@H](C)[C@H](O)[C@H](C)C(=O)[C@H](CC)C2O[C@]3(C=CC(=O)[C@]4(CC[C@@](C)([C@H]5CC[C@](O)(CC)[C@H](C)O5)O4)O3)[C@H](C)C[C@@H]2C)O1` (stereo partly specified), the growth in the assay with T-47D breast is 41.9%; in the assay on BT-549 breast, 40.9%; in the assay on MDA-MB-435 melanoma it was -65.3% (active); in the assay with SW-620 colon it was 30.8%; in the assay on MCF7 breast it was 24%; in the assay on HCT-116 colon it was 25.9%. Moreover, the growth with HCC-2998 colon was 85.4%; in the assay on KM12 colon, 23.8%.

Regarding `CCCC/C(CC)=N\NS(=O)(=O)c1ccc([N+](=O)[O-])cc1`, the growth is 95.3% in the assay on T-47D breast; 114% with BT-549 breast; 107% with MDA-MB-435 melanoma; 106% in the assay with SW-620 colon; 102% in the assay on MCF7 breast; 99.6% with HCT-116 colon. In the assay on KM12 colon, the growth is 98.6%.

Turning to `O=C1Nc2ccccc2/C1=C/c1cccn1CCCCn1c2ccccc2c(=O)c2ccccc21`, the growth is 5.03% (active) in the assay with T-47D breast; 74.5% in the assay on BT-549 breast; 92.7% in the assay with MDA-MB-435 melanoma; 98.8% in the assay on SW-620 colon; 3.81% (active) with MCF7 breast; 74.2% in the assay on HCT-116 colon. Also, the growth in the assay with KM12 colon was 13%.

`CCN(CC)CCn1c2ccc(OC)cc2c2sc3cc(OC)ccc3c(=O)c21`: the growth in the assay on T-47D breast is 48.5%; in the assay with BT-549 breast, 61.7%; in the assay on MDA-MB-435 melanoma, 35.7%; with SW-620 colon, 8.87% (active); with MCF7 breast it was 4.61% (active); in the assay on HCT-116 colon it was 4.6% (active). Also, the growth was 35.7% in the assay on HCC-2998 colon and 22.4% in the assay on KM12 colon.

Take `Nc1ncnc2c1c(-c1cccc(Cl)c1)nn2CC(=O)N1CCOCC1`: the growth in the assay with T-47D breast was 105%; with BT-549 breast, 97.2%; with MDA-MB-435 melanoma, 104%; in the assay with SW-620 colon, 106%; in the assay on MCF7 breast, 94.9%; in the assay with HCT-116 colon, 101%. Further, the growth is 110% in the assay on HCC-2998 colon and 102% in the assay with KM12 colon.

With `COc1cc(/C=C/C(=O)c2ccc(F)cc2)ccc1OCCCCOc1ccc(/C=C/C(=O)c2c(C)nc3ccccc3c2C)cc1OC`, the growth with T-47D breast is 92.7%; in the assay on BT-549 breast, 154%; with MDA-MB-435 melanoma it was 94.4%; in the assay with SW-620 colon it was 102%; with MCF7 breast it was 80.1%; with HCT-116 colon it was 90.8%. Moreover, the growth in the assay on KM12 colon is 111%.

As to `CC1CCc2c(C(=O)Nc3ncc(Cc4cccc([N+](=O)[O-])c4)s3)csc2C1` (stereo unspecified), the growth was 27.8% in the assay with T-47D breast; 46.6% in the assay with BT-549 breast; -42% (active) with MDA-MB-435 melanoma; 23.3% with SW-620 colon; 17.1% in the assay on MCF7 breast; 19% in the assay on HCT-116 colon. Besides, the growth in the assay on KM12 colon was 18.2%.

Consider `COc1cccc(CNc2ccc3ncnc(Nc4ccc(F)c(Cl)c4)c3c2)c1`, for which the growth in the assay with T-47D breast is 51.3%; in the assay on BT-549 breast, 86.8%; in the assay with MDA-MB-435 melanoma, 78.3%; in the assay with SW-620 colon, 76.6%; in the assay with MCF7 breast it was 65.2%; in the assay with HCT-116 colon, 64.9%. Besides, the growth is 86.4% with HCC-2998 colon and 76.6% in the assay on KM12 colon.

Regarding `CC(C)Cn1cnc2c(=O)[nH]c(N)nc21`, the growth with T-47D breast was 85.3%; with BT-549 breast it was 98.5%; with MDA-MB-435 melanoma, 109%; in the assay with SW-620 colon, 106%; with MCF7 breast, 86.7%; with HCT-116 colon, 101%. Also, the growth with KM12 colon was 106%.

Regarding `N#Cc1nc(-c2ccc(Cl)cc2)oc1S(=O)(=O)N1CCN(c2ccc(F)cc2)CC1`, the growth in the assay on T-47D breast is 89.3%; with BT-549 breast, 100%; in the assay with MDA-MB-435 melanoma it was 100%; in the assay on SW-620 colon, 72.8%; with MCF7 breast, 83.5%; with HCT-116 colon it was 78.7%. In addition, the growth with KM12 colon is 102%.

With `C#CCOc1cccc(Nc2ncnc3cc(NC(=O)C=C)ccc23)c1`, the growth in the assay with T-47D breast is 8.13% (active); in the assay with BT-549 breast, 7.82% (active); in the assay with MDA-MB-435 melanoma it was -1.49% (active); with SW-620 colon it was 12.1%; in the assay on MCF7 breast it was 20.4%; in the assay with HCT-116 colon, 2.37% (active). Further, the results for the growth in the assay on HCC-2998 colon and in the assay on KM12 colon were 60.7% and 24.6%, respectively.
